Sfp PPTase inh – blocks B. subtilis Sfp PPTase activity; 310,000 compounds, 3.5% hits; Biochemical Sfp PPTase activity, qHTS; Potency, µM, hits mostly inhibitors; Q9F4F7;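 note: the enzyme is Sfp with the accession as filed and its product quenches rhodamine fluorescence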
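Reaction rates are the 30-min fluorescence difference (ex 525, em 598 nm) in wells containing 15 nM Sfp, 5 uM rhodamine-CoA and 12.5 uM BHQ-2-YbbR at pH 7.6 with 10 mM MgCl2.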
BAZ2B block – inhibitors of human BAZ2B bromodomain; Potency, µM (doses to about 114 µM), most hits filed as inhibitors; 360,000 compounds, 4.4% hits; AlphaScreen BAZ2B-H3K14Ac peptide displacement; note: nearly all actives have a fitted effect of over 60% in size
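BAZ2B (50 nM) with biotin-H3(5-23)K14Ac peptide (50 nM) in PBS pH 7.4, 0.01% Tween-20, preformed 30 min, then compound 30 min at room temperature; top concentration 110uM. AlphaScreen streptavidin donor/nickel chelate acceptor beads (10 ug/mL final), 20 min dark, signal read.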
L3MBTL1 inh – L3MBTL1 (human) inhibition | AID 485360 | Potency, µM (top dose mostly 57.1 µM), actives largely listed as inhibitors | AlphaScreen L3MBTL1–H3K9me1 peptide binding | 230,000 compounds, 0.66% hits | Q9Y468; note: nearly all actives have a fitted effect of over 60% in size
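AlphaScreen proximity signal between nickel-chelate acceptor and streptavidin donor beads (final 10 ug/mL) reports binding of 50 nM L3MBTL1 to 75 nM biotin-H3 K9me1 peptide; complex incubated with compounds 30 min at room temperature; cefsulodin titration as control.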
JMJD2A Tudor – JMJD2A Tudor domain (human) inhibition; Potency, µM (titrated, usually from 114 µM), hits mostly inhibitors; 390,000 compounds, 4.4% hits; AlphaScreen JMJD2A-Tudor / H3K4me3 peptide binding; AID 504339; O75164; note: nearly all actives have a fitted effect of over 50% in size
G9a block – blocks human histone lysine methyltransferase G9a. Potency, µM (top dose mostly 102 µM), most hits filed as inhibitors. Q96KQ7. 350,000 compounds, 8.8% hits. G9a H3K9 monomethylation, AlphaScreen, 2 h; note: nearly all actives have a fitted effect of over 75% in size
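Step 1: enzyme (final 20 nM) with compound, 15 min RT. Step 2: substrate peptide 500 nM and SAM 20 uM, 2 h RT. Step 3: anti-H3K9me1 antibody and AlphaScreen beads, 10 min, then plate read.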
HP1b chromo inh – inhibitors of HP1-beta chromodomain binding to methylated histone tails; Potency, µM (titrated, usually from 114 µM), hits mostly inhibitors; 390,000 compounds, 0.56% hits; AID 540317; AlphaScreen HP1-beta / biotin-H3K9me3 peptide binding; note: nearly all actives have a fitted effect of over 70% in size
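Compound inhibition of the preformed complex between 50 nM HP1-beta and 50 nM biotinylated H3K9me3 peptide was read by AlphaScreen. Buffer was PBS pH 7.4 with 0.01% Tween-20. Incubations ran 30 min at room temperature, with 10 ug/mL donor/acceptor beads.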
Numbers stand for hits; i = inactive; ? = inconclusive; nt = no result shown; [ ] = remark or other dose. In the library only some 12% were active in any assay of this set; here they are far more common. Calls come from the whole dose curve; as a rule, active = well fitted curve in the direction sought with a large enough effect; inconclusive = small, poorly fitted or top-dose-only effect, or another doubt; inactive = no such curve, though single readings can be large; an effect the other way counts as inactive or inconclusive.

SMILES	Sfp PPTase inh	BAZ2B block	L3MBTL1 inh	JMJD2A Tudor	G9a block	HP1b chromo inh
COc1ccccc1CNCc1ccc(OC)c(OC)c1OC	?	79µM	i	14µM	10µM	?
O=C(CN1CCSCC1)N/N=C/c1cccc(Cl)c1	i	50.1µM	i	?	3.16µM	i
COn1c(=O)c(=O)n(O)c2ccccc21	i	?	i	79.4µM	i	i
COc1cc(/C=C2\C(=O)ON=C2c2ccccc2)cc(Br)c1O	?	40µM	nt	25µM	35µM	28µM
COc1ccc(Cl)cc1S(=O)(=O)Nc1ncn[nH]1	i	i	nt	i	79.4µM	i
Cc1ccc(C)c(NC(=O)CCN2CCCC(C)C2)c1 (centres undefined)	i	i	i	i	nt	i
Cc1ccc(-c2cc(C(=O)Nc3ccc(S(=O)(=O)Nc4ncccn4)cc3)c3ccccc3n2)cc1	i	i	i	i	i	i
Cc1sc(/C=C2\C(=O)ON=C2c2ccccc2)cc1Br	i	i	i	nt	i	nt
CCn1c(C)c(C(C)=O)c(N2CCC(C(N)=O)CC2)nc1=S	i	i	nt	i	i	i
Cc1nc2sc(C(c3ccco3)N3CCN(c4ccccc4)CC3)c(O)n2n1 (centres undefined)	?	i	i	i	44.7µM	i
CC1CCN(CCOCCOc2ccc(Cl)cc2Br)CC1	56µM	79µM	i	4.5µM	10µM	?
Cc1ccc(NC(=O)Nn2cnnc2)c(C)c1	i	i	nt	i	i	i
CCOCC	i	nt	nt	nt	nt	nt
NNc1nc2sc3c(c2c(=O)[nH]1)CCc1ccccc1-3	?	i	i	?	?	i
COc1ccccc1N1CCN(C(=O)C(CCSC)NS(=O)(=O)c2ccc3c(c2)oc(=O)n3C)CC1 (centres undefined)	nt	i	nt	i	i	i
O=C(CNCc1ccco1)Nc1ccccc1-n1cccc1	i	?	i	?	13µM	i
COc1ccc(OC)c(NC(=O)N(C)CCc2c(C)nn(C)c2C)c1	nt	i	nt	i	i[12.7 µM]	i
COCCn1c(SCc2ccc(F)cc2)nc2c1c(=O)[nH]c(=O)n2C	45µM	i	i	i	nt	?
CCOC(=O)c1ccc(CN(Cc2ccc(F)cc2)S(=O)(=O)c2ccc(F)cc2)cc1	nt	i	nt	i	i	i
O=C(NC(=S)N1CCCCC1CO)c1cc(Br)ccc1Cl (centres undefined)	nt	i	i	7.94µM	?	i
Cc1cccc(COc2ccc(/C=C3/C(=O)N(C)C(=S)N3C)cc2)c1	i	i	i[2.29 µM]	i	i[0.501 µM]	i
O=C1C=C(c2ccc(C(=O)O)cc2)C[C@@H](c2ccc3c(c2)OCO3)C1	nt	50µM	?	79µM	i[0.501 µM]	i
CCOc1ccc(S(=O)(=O)Nc2cc(Cl)ccc2OC)c2cccnc12	nt	?	nt	i	i	i
Cc1ccc(S(=O)Cc2nc(-c3ccc(C(=O)NCc4cccc(C)c4)cc3)oc2C)cc1 (centres undefined)	nt	i	nt	i	?	i
CCNC(=S)N/N=C(\C)c1ccc2ccccc2c1OC(F)F	i	?	?	?	45µM	?
SMILES	Sfp PPTase inh	BAZ2B block	L3MBTL1 inh	JMJD2A Tudor	G9a block	HP1b chromo inh
COC(=O)c1ccc(N2NC(=O)/C(=C/c3ccc(OC)c(OC)c3)C2=O)cc1	i	i	i	i	?	i
CCOC(=O)c1sc(N2C(=O)C(O)=C(C(=O)c3ccco3)C2c2ccc([N+](=O)[O-])cc2)nc1C (centres undefined)	nt	nt	nt	?	nt	i
Cc1ccc(S(=O)(=O)Oc2ccccc2)cc1	nt	nt	nt	i	nt	i
CCOc1ccc(NC(=O)CN(C)C(=O)c2cc([N+](=O)[O-])ccc2N2CCCCC2)cc1OCC	nt	i	i	i	2.2µM	i
Cc1ccc(NC(=O)CN2CC(C)SC2=NC2CCCCC2)cc1 (centres undefined)	i	i	i	i	50µM	i
COc1ccc(NC(=S)N2CCN(S(=O)(=O)c3ccc(OC)cc3)CC2)cc1	i	?	nt	89.1µM	nt	i
CC#C[C@@]1(O)CC[C@H]2[C@@H]3CCC4=CC(=O)CCC4=C3[C@H](c3ccc(N(C)C)cc3)C[C@]21C	i	nt	nt	nt	5µM	nt
OCc1ccc(-c2ccc(-c3ccc(CO)s3)o2)s1	i	nt	nt	nt	1.6µM	nt

Screens (PubChem BioAssay)
